Test results as given in ChEMBL document CHEMBL3988442, “University of Dundee, Small-Polar-MMV Screening Library” (2021).

target: AMP-activated protein kinase, AMPK (Homo sapiens) (UniProt P54646+O43741+P54619+Q9UGJ0+Q9Y478+Q13131+Q9UGI9); assay: AMP-dependent Kinase enzyme assay. An in vitro enzyme assay that detects ADP turnover that is directly proportional to AMPK activity. This uses naive AMPK that is activated during the assay with MK-8722; assay type: functional; set-up: scale not given: direction of the effect not stated beside the values; details: 30 µM

Structure (SMILES) | Percent Effect [%]
N#CC1(NC(=O)c2cc(Cl)ccc2OC(F)F)CCOCC1 | -2.23
Cc1c(NC(=O)NCCO)cccc1OC1CCCC1 | -2.68
CN(C)CC1(O)CCCN(C(=O)Cn2ccc3ccccc32)CC1 (stereo not given) | -8.54
Cc1cnn(C2CN(Cc3nc4cc(Cl)ccc4n3C)C2)c1 | -6.13
Cn1ncc2c(NC3CCC3)nc(-c3ccncc3)nc21 | 87.5
CC(C)c1cc(C(=O)NCCc2nc(-c3ccncc3)n[nH]2)[nH]n1 | 39.1
c1ccc(N2CCC(OCC3CCCCO3)CC2)nc1 (stereo not given) | 6.76
CC(c1ccon1)N(C)S(=O)(=O)NCc1ccccc1 (stereo not given) | 2.51
CC1CCCCN1C(=O)COc1nc(C(C)(C)C)no1 (stereo not given) | -0.675
Cc1ccccc1C(CC(=O)N1CCc2sccc2C1)NC(N)=O (stereo not given) | 11.7
CC[C@@H](CO)NC(=O)c1cc(COc2ccc(OC)cc2Cl)[nH]n1 | -0.681
Cc1ccc(-c2cc(C(=O)NCC3CCOC3)n[nH]2)s1 (stereo not given) | -4.75
Cc1cnccc1CNCc1ccc(OC23CCCN(CC2)C3)cc1 (stereo not given) | -10.2
COCCNc1ccc(CC2CCCN(C3CCCC3)C2)nn1 (stereo not given) | 4.32
CCc1ccc(C(=O)NC[C@H]2CCCN2C(=O)c2ccc(CC)o2)o1 | -0.868
O=S(=O)(c1cccnc1)N1CCCCC1CCN1CCOCC1 (stereo not given) | 16.1
CCC(=O)Nc1cccc(OCC(=O)N[C@@H]2C[C@H]3CC[C@@H]2C3)c1 | 3.88
COc1nccc(N2CC[C@H](CO)[C@@H](O)C2)c1C#N | -6.05
O=C(c1ccc(Cl)s1)N1CCCn2nc(CN3CC[C@H](F)C3)cc2C1 | 3.24
CCc1cc(CN2CCCCC2c2ccc(F)cc2)on1 (stereo not given) | 2.23
